Drawing on PubChem BioAssay AID818 (SRMLSC, 2007), this text covers viability for 97 compounds.

Structures are written as SMILES. About 2,100 (1.5%) of roughly 140,000 compounds were called active.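 How the source made its calls: active means viability at or under a set limit, the compound median less 4 SD (cut at about 6% in these data); inactive means the rest.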 Only a selection was taken, and actives are over-represented in it overall.

The nature of this assay: primary screen for suppressors of beta-catenin knockout HCT116 cell growth, colon tumor, human (AID 818).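 Further: 0% = Hyamine 1622 control at 20 µM and 100% = untreated cell control.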 Conditions: CellTiter-Glo, 60 h, at 10 µM, hits give low values. A general note: Cellular ATP, detected with luciferase, serves as a proxy for viable cell number.
Usually viability stands for a read-out of living cells in per cent, often relative to untreated cells. Take `N#C/C(=C/c1ccc(N2CCCCC2)o1)C(=O)NCCc1c[nH]c2ccccc12`: the viability was 90.2% (inactive).
Regarding `Clc1cccc(CN2COc3c(cc(Cl)c4cccnc34)C2)c1`, the viability is 3.67% (active).
To `Nc1nc(SCC(=O)NNc2c(Cl)cc(Cl)cc2Cl)n[nH]1` belongs 98.6% (inactive); to `CCCCCC(=O)Nc1ccc(S(=O)(=O)Nc2ccc(Cl)nn2)cc1`, 102% (inactive).
With `O=C(Nc1cn(-c2ccccc2)nc1-c1ccccc1)c1ccccc1` the figure was 82% (inactive); with `C=CCn1c(SCc2ccc(Cl)c(Cl)c2)nnc1C(CO)NC(=O)c1ccc(OC)cc1` (configuration not stated), 90.7% (inactive); with `O=[N+]([O-])c1ccc(N/N=C2/CCCCC2c2ccccn2)c([N+](=O)[O-])c1` (configuration not stated), 79.6% (inactive).
To `Cc1ccccc1C(CC(=O)c1cccs1)C(C#N)C#N` (configuration not stated) belongs 2.37% (active); to `CCOC(=O)C1=C(C)N=c2s/c(=C\C(=O)OC)c(=O)n2C1c1ccc(OC)cc1` (configuration not stated), 98.8% (inactive).
Turning to `COc1cccc2sc(NNC(=O)c3nc4ccccc4s3)nc12`, the viability is 14.9% (inactive).
With `COc1ccc(-n2c(=S)[nH]c3sc4c(c3c2=O)CCc2ccccc2-4)cc1` the figure was 81% (inactive); with `Cc1ccc2c(c1)C(c1ccccc1)N(C(=O)c1ccc(S(=O)(=O)N3CCOCC3)cc1)CC(=O)N2` (configuration not stated), 94.9% (inactive).
With `COc1ccc(CC(=O)N/N=C(\C)c2ccccn2)cc1` the figure was 3.98% (active); with `O=c1[nH]n(-c2cccc(Cl)c2)c2ncccc12`, 85.9% (inactive).
To `Cc1[nH]n(-c2ccc(Cl)cc2)c(=O)c1/C=N/n1c(C)nc2ccccc2c1=O` belongs 22.4% (inactive).
Consider `CC[C@H]1CN2CCc3cc(OC)c(OC)cc3[C@@H]2C[C@@H]1C[C@H]1NCCc2cc(OC)c(OC)cc21`, for which the viability was 4.12% (active).
On to `CNC(=O)/C(C#N)=C/c1c(F)cccc1Cl`, for which the viability is 74.3% (inactive).
For the compound `C/C(=N/NC(=O)CSc1ccccn1)c1ccc([N+](=O)[O-])cc1`, the viability was 94.1% (inactive).
With `Cc1cc2c(c(=O)n1Cc1ccco1)C(c1ccccc1)C(C#N)=C(N)O2` (configuration not stated) the figure was 105% (inactive); with `O=C(/C(=C/c1cccc(Cl)c1)c1nc2ccccc2[nH]1)c1ccccc1`, 1.3% (active).
As to `CCCCC(C(=O)OCC(=O)c1ccc(OC)cc1)N1C(=O)c2ccccc2C1=O` (configuration not stated), the viability is 103% (inactive).
To `COC(=O)[C@@H]1CC[C@H](C)[C@@H](c2ccc(C)cc2)N1C(=O)c1ccc(/C=N/O[C@H](C)c2cn([C@@H]3COC[C@H]3O)nn2)cc1` belongs 86.4% (inactive); to `CCc1nccn1S(=O)(=O)c1cccc([N+](=O)[O-])c1`, 96.5% (inactive); to `O=C(Nc1c2c(nc3ccccc13)CCCC2)c1ccccc1Br`, 83.6% (inactive).
Consider `FC(F)Oc1ccccc1NC(=S)Nc1cccc(Cl)c1Cl`, for which the viability is 94.2% (inactive).
For `Cc1ccc2c(CC(=O)NCc3cccs3)coc2c1`, the viability was 102% (inactive).
Regarding `COc1ccc(C(=O)Nc2c(Cl)cc(Cl)cc2C(=O)N2CCC(C)CC2)cc1`, the viability was 77.2% (inactive).
To `Cc1cc2oc(=O)cc(CN3CCN(S(=O)(=O)c4cccs4)CC3)c2cc1C(C)C` belongs 76.9% (inactive); to `CC(NC(=O)C(=O)NN=C1CCC(C(C)(C)C)CC1)c1ccccc1` (configuration not stated), 98.5% (inactive).
To `OC(CNCC1CCCO1)Cn1c2ccc(Br)cc2c2cc(Br)ccc21` (configuration not stated) belongs 1.48% (active).
To `Cc1sc2nc(CC(N)=O)[nH]c(=O)c2c1-c1ccccc1` belongs 90.4% (inactive); to `COC(=O)c1sccc1NC(=O)COc1ccc(Cl)cc1`, 68.7% (inactive); to `O=C1/C(=C\c2cccnc2)CN(Cc2ccccc2)C/C1=C\c1cccnc1`, 5.51% (active).
For the compound `O=C(Nc1cccc2ccccc12)c1onc2c1CCCC2`, the viability was 1.26% (active).
Regarding `CCCCC(=O)NCc1ccc(F)cc1`, the viability is 93.4% (inactive).
With `Nc1c(C(=O)NCc2ccccc2)nnn1Cc1cccc(Cl)c1` the figure was 25.6% (inactive); with `Cc1cc(NC(=O)CCC(=O)N(c2ccccc2)C(C(=O)NC2CCCC2)c2ccncc2)no1` (configuration not stated), 80% (inactive).
To `CCCCN1C(=O)c2ccc(C(=O)Nc3ccc(S(=O)(=O)N(C)C)cc3)cc2C1=O` belongs 93.3% (inactive).
With `CCCOC(=O)c1c(NC(=O)c2cnn3c2NC(c2ccccc2)CC3C(F)(F)F)sc2c1CCCC2` (configuration not stated) the figure was 61% (inactive).
`O=C(CCCN1C(=O)/C(=C/c2ccco2)SC1=S)Nc1ccccc1`: the viability was 25.7% (inactive).
Turning to `CN(C)S(=O)(=O)c1ccc(N2CCCC2=O)c([N+](=O)[O-])c1`, the viability is 83% (inactive).
For `CCn1c(/C=C/c2ccc([N+](=O)[O-])o2)nc2ccccc2c1=O`, the viability is 2.56% (active).
As for `c1ccc2cc3c(NCCN4CCOCC4)ccnc3cc2c1`, the viability is 2.37% (active).
To `Oc1ccc(/C=N/NC2=NCCCCC2)c(O)c1` belongs 94.7% (inactive); to `O=C(/C=C\c1ccc2c(c1)OCO2)NC1(C(=O)Nc2ccc3c(c2)OCCO3)CCCCC1`, 102% (inactive).
`COc1ccc(Oc2c(Cl)cnn(-c3ccccc3)c2=O)cc1`: the viability was 5.5% (active).
With `Cc1nc(SCc2ccc(F)cc2)c([N+](=O)[O-])[nH]1` the figure was 89.8% (inactive).
With `CCOC(=O)c1c(C)[nH]c(=S)c(C#N)c1-c1ccccc1` the figure was 101% (inactive); with `CCOC(=O)C1=C(C)NC(=S)NC1c1cccs1` (configuration not stated), 84.5% (inactive).
With `CCOC(=O)/C(=C\c1ccc([N+](=O)[O-])cc1)C(=O)c1cc(C(C)=O)c(Nc2ccccc2)s1` the figure was 1.71% (active); with `Cc1nc2ccccc2cc1O`, 92.2% (inactive); with `COC(=O)c1ccc(C(=O)OC)c(NC(=S)N2CCN(c3cc(Cl)ccc3C)CC2)c1`, 92.1% (inactive).
Regarding `COc1ccc(O[C@H]2C=C[C@@H](c3ccccc3)O[C@@H]2CO/N=C/C[C@@H]2C=C[C@H](OC(C)=O)[C@@H](COC(C)=O)O2)cc1`, the viability is 88.8% (inactive).
For the compound `C=CCOc1c(Br)cc(/C=N\n2nnnc2N)cc1OC`, the viability is 85.3% (inactive).
Regarding `CCC(=O)Nc1ccc(C(=O)Nc2ccc3c(c2)C(=O)N(CC2CCCO2)C3=O)cc1` (configuration not stated), the viability was 93.3% (inactive).
To `COc1ccc(C(CCN(Cc2ccc(OC)c(OC)c2)C(=O)CCl)c2ccccc2)cc1` (configuration not stated) belongs 1.9% (active).
To `O=C(O)c1ccccc1-c1ccccc1C(=O)Nc1cccc2ccccc12` belongs 90.2% (inactive); to `COc1cc(/C=N\NC(=O)CNC(=O)c2cccc([N+](=O)[O-])c2)ccc1O`, 79% (inactive).
With `CCC(C)(C)C1CCC(=NNC(=O)c2ccc(Br)o2)CC1` (configuration not stated) the figure was 94.6% (inactive); with `NC(=O)Nc1ccccc1C(=O)NCCc1ccccc1`, 99.7% (inactive); with `COc1cccc(/C=N/Nc2ncc(C(F)(F)F)cc2Cl)c1O`, 2.51% (active).
In the case of `Cc1ccc(C(=O)NC(C)c2ccccc2)cc1Br` (configuration not stated), the viability is 83.5% (inactive).
Turning to `CCOc1ccc2nc(Cl)c(C3CC(c4ccccc4)=NN3C(=O)c3cccs3)cc2c1` (configuration not stated), the viability was 1.68% (active).
To `Cc1ccc(-c2nn(-c3ccccc3)cc2/C=N/NC(=O)c2ccc3c(c2)OCO3)cc1` belongs 36.6% (inactive); to `COC(=O)/C(=C1\Oc2ccc(C(C)(C)C)cc2S1)C(F)(F)F`, 102% (inactive).
Regarding `Cc1ccc(-c2nc3c(cnn3-c3ccccc3)c(=O)o2)cc1`, the viability is 95.4% (inactive).
For `Cc1ccc(NC(=O)CN(C)Cc2ccc(F)cc2)c([N+](=O)[O-])c1`, the viability is 91.3% (inactive).
With `CCCOc1ccc(C(=O)C(CCC(CNCC)C(=O)c2ccc(OCCC)cc2)CNCC)cc1` (configuration not stated), the viability was 0.87% (active).
With `O=C(Cn1c(-c2ccccn2)nc2ccccc21)NCCN1CCOCC1` the figure was 98.8% (inactive); with `CCOc1cc(N2CCOCC2)c(OCC)cc1NC(=O)COc1cccc2cccnc12`, 4.29% (active).
With `Cc1ccc(C(=O)Oc2coc(CSc3nnc(NC(=O)c4cccs4)s3)cc2=O)cc1C`, the viability is 96.1% (inactive).
For `Fc1ccc2c(c1)C(c1cccnc1)=NNC(c1cccs1)=N2`, the viability is 40.4% (inactive).
Take `Cc1ccn(CC(=O)N2N=C(C(F)F)CC2(O)C(F)F)n1` (configuration not stated): the viability is 101% (inactive).
Take `Cc1cccc(NC(=O)c2sc(-c3ccccc3)nc2-c2ccc([N+](=O)[O-])cc2)c1`: the viability is 80.5% (inactive).
For `COC1=CCC2([N+](=O)[O-])CN(CC(=O)O)CC1([N+](=O)[O-])C2` (configuration not stated), the viability is 99% (inactive).
To `O=C(c1cccc(C(=O)N2CCN(c3ccc(F)cc3)CC2)c1)N1CCN(c2ccc(F)cc2)CC1` belongs 47.4% (inactive); to `Cc1ccc(C)c(NC(=O)CCC(=O)NNC(=O)c2cccs2)c1`, 96.8% (inactive).
To `C/C(O)=C\c1nc(=O)c2c(C)cc(C)nc2n1-c1ccccc1` belongs 2.41% (active); to `O=C(/C=C/c1ccccc1)c1ccccc1O`, 83.6% (inactive); to `c1ccc(C2CNCc3c2ccc2ccccc32)cc1` (configuration not stated), 11.3% (inactive).
With `COC(=O)c1sc2ncccc2c1OCc1ccc(Cl)cc1Cl` the figure was 67.4% (inactive).
`CCC(=O)/C=C1\Sc2ccccc2N1CC`: the viability is 89% (inactive).
For `COc1cccc2sc(Nc3nc(C)c(C(C)=O)s3)nc12`, the viability is 5.29% (active).
Take `OCCCN1c2ccccc2Nc2nnc(-c3ccccc3)cc21`: the viability was 46.3% (inactive).
With `NC(=O)c1ccccc1N=Cc1ccc2ccccc2c1` the figure was 35.3% (inactive); with `O=C(O)C1CC=C(Cl)CC1C(=O)NCc1ccccc1` (configuration not stated), 90% (inactive).
Regarding `COc1ccc(-n2c(C)cc(C(=O)CN3C(=O)NC4(CCc5ccccc54)C3=O)c2C)cc1` (configuration not stated), the viability was 70.1% (inactive).
With `Cc1[nH]n(-c2cccc(Cl)c2)c(=O)c1/C=N/n1c(C)nc2ccccc2c1=O` the figure was 85.9% (inactive); with `O=C(Nc1cc(C(F)(F)F)ccc1Cl)C(=O)N1CCCCC1`, 99.1% (inactive).
With `Cc1cccc(N2CCN(C(=O)c3cnn4c(C(F)F)cc(-c5ccccc5)nc34)CC2)c1C` the figure was 2.3% (active); with `CCOC(=O)c1nn(-c2ccccc2F)c2nc(Nc3ccccc3)cc(=O)n12`, 94.3% (inactive); with `Cc1cc(C)c2nc(SCCC#N)nc(C)c2c1`, 109% (inactive).
Take `Cc1cc(C)c2c(n1)sc1c(=O)n(-c3ccccc3)c(=O)[nH]c12`: the viability was 95.9% (inactive).
Regarding `CCN(CC)CCNCc1ccc(OCc2ccc(Cl)nc2)c(OC)c1`, the viability was 96.9% (inactive).
Take `CSc1nc(C)cc(SC(C(C)=O)C(=O)Nc2ccccc2)n1` (configuration not stated): the viability was 88.4% (inactive).
With `O=C1Nc2ccccc2C12Nc1ccccc1S2` (configuration not stated) the figure was 86.2% (inactive).
For the compound `CCCc1nc(SCC(=O)Nc2ccc(S(=O)(=O)N(C)C)cc2)c2ccccc2n1`, the viability is 72.2% (inactive).
